# PubChem BioAssay (Tox21)
# Inconclusive results are not listed. Entries that show only a call come without a potency. The source made the active and inactive calls. Calls follow the shape of the dose curve; as a rule, active = well fitted activation curve with a large enough effect in the repeat runs; inconclusive = weak or mixed curves; inactive = flat fitted curve, though single readings scatter.
# Assay: A CellTox Green Cytotoxicity Assay to monitor cytotoxicity in HEK293 cells - 8 hour (AID 1224884); also: nearly all actives have a fitted effect of over 35% in size
# Conditions: CellTox Green fluorescence; series mostly up to 76.8 µM
# Description: National Center for Advancing Translational Sciences [NCATS]
# NIH Chemical Genomics Center [NCGC]
# U.S. Environmental Protection Agency [EPA]
# National Institutes of Environmental Health Sciences [NIEHS]
# National Toxicology Program [NTP]
# Cell-based models are critical for drug discovery. Determining the natural cytotoxic effects resulting from test compounds is an essential research activity. A CellTox Green Cytotoxicity Assay to monitor cytotoxicity in real time of continues cell culture during 40 hours of the compound treatment was used to screen Tox21 10K library compounds in Hek293 cells. CellTox Green Cytotoxicity Assay is a nonlytic, homogeneous, biofluorescent method to measure cytotoxicity in cell culture after experimental manipulation. The assay system uses a proprietary asymmetric cyanine dye that is excluded from viable cells but preferentially stains the dead cell's DNA. […] Viable cells produce no appreciable increases in fluorescence. Therefore, the fluorescence signal produced by the binding interaction with dead cell DNA is proportional to cytotoxicity.
# The mixture of Hek293 cell suspension and reagents were dispensed at 600cells/6 ul/well in 1536-well tissue culture treated black solid bottom plates using a Multidrop dispenser. After the assay plates were incubated at a 37 C/5% CO2 incubator for 5 hours, 23 nL of compounds dissolved in DMSO, positive and negative controls was transferred to the assay plate by a pintool work station. The plates were incubated at 37 C for 40 hours. The fluorescence intensity were measured at 0h, 8h, 16h, 24h, 32h and 40h time points using ViewLux plate reader during compound treatment.
# Potency is read from the fitted curve at half-maximal effect.
SMILES,Potency,cytotoxicity increase
C[C@H]1C[C@H]2[C@@H]3CCC4=CC(=O)C=C[C@]4(C)[C@@]3(Cl)[C@@H](O)C[C@]2(C)[C@@]1(O)C(=O)CO,inactive,
CCOC(=O)C(F)(F)F,inactive,
O=C(Nc1ccccc1)c1ccccc1O,inactive,
CCCCCCCCCCCCCCOS(=O)(=O)O,21.9 µM (active),
COc1ccc(S(=O)(=O)N2C(=O)[C@@](c3ccccc3OC)(N3C[C@H](O)C[C@H]3C(=O)N(C)C)c3cc(Cl)ccc32)c(OC)c1,inactive,
CCCOC(C(=O)OC1CCN(C)CC1)(c1ccccc1)c1ccccc1,inactive,
CCc1cc(C2=C(C(=O)O)N(c3ccccc3C(F)(F)F)S(=O)(=O)c3ccccc32)cc2c1OCO2,inactive,
CC(=O)[O][Al],inactive,
O=C(O)c1ccc(S(=O)(=O)O)cc1C(=O)O,inactive,
COc1cc2nc(N(C)CCCNC(=O)C3CCCO3)nc(N)c2cc1OC (stereo not given),inactive,
CC1=CCCC(C)(C)C12CCC(C)O2 (stereo not given),inactive,
CCOCC(O)COc1ccc(NC(=O)CC[S+](C)C)cc1 (stereo not given),inactive,
CC(COCCO)OCCO (stereo not given),inactive,
NC(N)=NCCC[C@H](N)C(=O)O,,-18% [at 6.97 µM] (inactive)
OCCNCc1ccccc1,inactive,
COC(=O)c1ccc(I)cc1S(=O)(=O)NC(=O)Nc1nc(C)nc(OC)n1,inactive,
Cc1oc(-c2ccccc2)nc1CCOc1cccc2c1ccn2CCC(=O)O,inactive,
O=C(NCC1CN(c2ccc(N3CCOCC3=O)cc2)C(=O)O1)c1ccc(Cl)s1 (stereo not given),inactive,
CCCCCCOC(=O)NC(=N)c1ccc(NCc2nc3cc(C(=O)N(CCC(=O)OCC)c4ccccn4)ccc3n2C)cc1,inactive,
CN(C)CCN(Cc1ccsc1)c1ccccn1,inactive,

SMILES,Potency,cytotoxicity increase
CCCCCCCCCCO[C@@H]1O[C@H](CO)[C@@H](O)[C@H](O)[C@H]1O,inactive,
C=C1C(=C/C=C2\CCC[C@]3(C)[C@@H]([C@H](C)/C=C/[C@@H](O)C4CC4)CC[C@@H]23)C[C@@H](O)C[C@@H]1O,inactive,
C=C(C)C(=O)OCC,inactive,
CNC(=O)CN(CCN(CCN(CC(=O)[O-])CC(=O)NC)CC(=O)[O-])CC(=O)[O-].O.[Gd+3],inactive,
Cn1c(=O)cc(Oc2ccc(F)cc2F)c2cnc(NCC(C)(C)O)nc21,inactive,
CCCCC(CC)COC(=O)COc1ccc(Cl)cc1Cl (stereo not given),inactive,
C/C=C/C=C/CO,inactive,
ClCCOCCOCCCl,inactive,
CC/C=C\CCOC(=O)CC,inactive,
COc1cc(C(=O)OCCCN2CCCN(CCCOC(=O)c3cc(OC)c(OC)c(OC)c3)CC2)cc(OC)c1OC,inactive,
O=C(O)c1ccco1,inactive,
C[N+](C)(C)CCOC(=O)CCC(=O)OCC[N+](C)(C)C,inactive,
Cc1cc(C(=O)O)ccc1[N+](=O)[O-],inactive,
C[C@@H]1C[C@H]2[C@@H]3CCC4=CC(=O)C=C[C@]4(C)[C@@]3(F)[C@@H](O)C[C@]2(C)[C@@]1(O)C(=O)COC(=O)c1ccncc1,inactive,
CNCCCCOc1ccccc1Cc1ccccc1,inactive,
CC(CC=O)c1ccccc1 (stereo not given),inactive,
OC(C#CCN1CCCC1)(c1ccccc1)c1ccccc1,inactive,
CCCCCCCCCCCC(=O)OC[C@@H](O)[C@H]1OC[C@H](OCCO)[C@H]1OCCO,inactive,
CCOc1ccc(O)cc1,inactive,
O=[N+]([O-])c1cccc(S(=O)(=O)O)c1,inactive,
